Results filed as inconclusive are left out. Values without a mark were called inactive. The call rests on the fitted dose curve; in most records, active means well fitted cell-killing curve with a large enough effect in the repeat runs; inconclusive means weak or mixed curves; inactive means flat fitted curve, though single readings scatter.
On the % scale 0 is the no-effect control and ±100 the full control effect.

A short description of this assay: qHTS assay to identify small molecule antagonists of the estrogen receptor beta (ER-beta) signaling pathway - cell viability counter screen (AID 1259382). Further: nearly all actives have a fitted effect of over 55% in size. The note with it: ER-beta-UAS-bla HEK293T viability, CellTiter-Glo luminescence, 16 h; series mostly up to 92.4 µM; activity change, negative = cytotoxicity: at the top concentration. The source says:
U.S. Tox21 Program National Center for Advancing Translational Sciences [NCATS] NIH Chemical Genomics Center [NCGC] U.S. Environmental Protection Agency [EPA] National Institutes of Environmental Health Sciences [NIEHS] National Toxicology Program [NTP] U.S. Food and Drug Administration [FDA] Tox21 Assay Overview: Estrogen receptor (ER), a nuclear hormone receptor, plays an important role in development, metabolic homeostasis and reproduction. Two subtypes of ER, ER-alpha and ER-beta, have similar expression patterns with some uniqueness in both types. Endocrine disrupting chemicals (EDCs) and their interactions with steroid hormone receptors like ER causes disruption of normal endocrine function. To identify the compounds that inhibit ER signaling, an ER-beta-UAS-bla GripTite cell line (Life Technologies, Madison, WI, USA) containing a beta-lactamase reporter gene under the control of an UAS response element was used to screen Tox21 10K compound library. The cytotoxicity of the Tox21 compound library against the ER-beta-bla cell line was tested in parallel by measuring the cell viability using CellTiter-Glo assay in the same wells.
Tox21 Assay Protocol Summary: ER-beta-UAS-bla HEK293T cells were dispensed at 2,000 cells/4 uL of assay medium containing 2% charcoal stripped FBS per well into black wall/clear-bottom 1536-well plates using a Multidrop Combi (ThermoFisher Scientific, Waltham, MA) dispenser. After the assay plates were incubated at a 37C and 5% CO2 for 6 hr, 23 nL of compounds dissolved in DMSO, positive controls or DMSO only was transferred to the assay plate by a Pintool station (Kalypsys, San Diego, CA), followed by addition of 1 uL (1nM as final concentration) of 17-beta-estradiol (E2) in assay medium using a Flying Reagent Dispenser (FRD, Aurora Discovery, San Diego, CA). The plates were incubated at 37C and 5% CO2 for 16 hr. Then 1 uL of LiveBLAzer B/G FRET substrate was added using a Flying Reagent Dispenser, the plates were incubated at room temperature for 2 hours, and fluorescence intensity was measured by an Envision plate reader (PerkinElmer, Shelton, CT). For cell viability readout that measures cytotoxicity, 4 uL/well of CellTiter-Glo reagent was added into the assay plates using a FRD. After 30 min incubation at room temperature, the luminescence intensity in the plates was measured using a ViewLux (PerkinElmer) plate reader.
On to `CC(CC(=O)Cl)CC(C)(C)C` (stereo not given), for which the “activity change, negative = cytotoxicity” value was 7.03%. Consider `CC(=O)SC[C@@H](C)C(=O)N1CCC[C@H]1C(=O)N[C@@H](Cc1ccccc1)C(=O)O`, for which the “activity change, negative = cytotoxicity” value is -1.01% [at 42.5 µM].

Turning to `CC(C)(C)NCC(O)COc1cccc2c1CCC(=O)N2` (stereo not given), the “activity change, negative = cytotoxicity” value was -3.53% [at 42.5 µM]. The figure for `COc1cc2nc(N3CCN(C(=O)C4CCCO4)CC3)nc(N)c2cc1OC` (stereo not given) is -2.25% [at 42.5 µM]. As to `BrCCOc1ccccc1`, the “activity change, negative = cytotoxicity” value was -1.61%.

With `CCCCCCCCCCCCCCCC/C=C/C1CC(=O)OC1=O` (stereo not given), the “activity change, negative = cytotoxicity” value was 1.33% [at 42.5 µM]. The figure for `CCCCc1ccc(Cl)cc1` is 1.81%; for `CC(C)(C)C(=O)CCc1ccc(Cl)cc1` it is 1.16%.

Turning to `C/C=C/C(=O)CCCC`, the “activity change, negative = cytotoxicity” value was 4.74%. The result for `C[C@@H]1CC[C@@]2(OC1)O[C@H]1C[C@H]3[C@@H]4CC[C@H]5C[C@@H](O)CC[C@]5(C)[C@H]4CC(=O)[C@]3(C)[C@H]1[C@@H]2C` reads 3.19% [at 8.39 µM]; that for `CCC(C)c1nccnc1OC` (stereo not given), 3.75%; that for `O=c1[nH]c(=O)c2cn[nH]c2[nH]1`, -0.896%. Turning to `O=CN1CCCCC1`, the “activity change, negative = cytotoxicity” value is 11.3%.

`Clc1cc(Cl)c(Cl)c(Cl)c1Cl`: the “activity change, negative = cytotoxicity” value is 1.7%. The figure for `C=CCON/C(CCC)=C1\C(=O)CC(C)(C)C(C(=O)OC)=C1O` is 9.36%. The figure for `CCCCCCC(O)CO` (stereo not given) is 9.46%.

As for `COc1ccccc1N1CCN(CC(O)COc2cc(OC)c(OC)c(OC)c2)CC1` (stereo not given), the “activity change, negative = cytotoxicity” value is 3.37% [at 42.5 µM]. The result for `CN(C)c1ccncc1` reads 1.55%; that for `CC(=O)SCC(CC(=O)c1ccc(C)cc1)C(=O)O` (stereo not given), 9.8% [at 42.5 µM]; that for `O=Cc1ccccc1S(=O)(=O)O`, -1.81%. The figure for `CCCCN=C(N)N=C(N)N` is 0.717% [at 42.5 µM]; for `COC(=O)c1cc(Cl)c(NC(C)=O)cc1OC` it is -0.904% [at 42.5 µM]; for `c1coc(Cn2cccc2)c1` it is 6.18%. The result for `Cc1ccc(OC(=O)CC(C)C)cc1` reads -0.306%. Take `CCCCC(O)/C=C(C)/C=C/C=C/C(=O)N1CCCC1=O` (stereo not given): the “activity change, negative = cytotoxicity” value was 4.3% [at 42.5 µM]. The figure for `CO/N=C(\C(=O)O)c1csc(NC(=O)CCl)n1` is -0.646% [at 42.5 µM]. With `CCOC(=O)c1ccc(N(C)C)cc1`, the “activity change, negative = cytotoxicity” value is 6.75%. For `C[C@@H](CN1CC(=O)NC(=O)C1)N1CC(=O)NC(=O)C1`, the “activity change, negative = cytotoxicity” value was -0.981% [at 42.5 µM]. The figure for `CCOC(=O)CN1CCCC1=O` is 2.32% [at 42.5 µM]; for `CCCCCCCOC(C)=O` it is -5.31%; for `Clc1ccc2c(c1)Nc1ccccc1S2` it is 0.509% [at 42.5 µM]. The result for `CC1(C)S[C@@H]2[C@H](NC(=O)Cc3ccccc3)C(=O)N2[C@H]1C(=O)O` (tested in a mixture with another compound) reads 2.02% [at 42.5 µM]; that for `C=CC(=O)CC`, 5.31%; that for `COC(=O)N/N=C/c1c[n+]([O-])c2ccccc2[n+]1[O-]`, -2.13% [at 42.5 µM]. The result for `CC(C)(C)c1ccc(C(=O)CCCCl)cc1` reads 3.17% [at 42.5 µM]; that for `O=P(O)(O)C(O)(Cc1cccnc1)P(=O)(O)O`, 0.764% [at 42.5 µM]; that for `CCCCCCCC(=O)N(C)C`, 0.194%. On to `CC(C)(O)CCCC1=CCC(C=O)CC1` (stereo not given), for which the “activity change, negative = cytotoxicity” value is 1.58%. The figure for `Cc1ccccc1C#N` is 3.79%; for `C/C(Cl)=C/CCl` it is 6.27%.

Source of the values: PubChem BioAssay (Tox21).
